We go through five molecules from PubChem BioAssay.

The nature of assay [1]: compounds binding Alexa647 anti-His antibody – biochemical, small-molecule microarray, 635 nm fluorescence, artefact control for SMM control protein annotation, primary screen (AID 1128).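 Further: score merges feature fluorescence with signal-to-noise for each printed compound spot.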 The following applies: higher = more signal.
Assay [2] has as its system Human papillomavirus type 1a E7 protein (residues 1-88). In words: HPV1a E7 small-molecule binders, primary screen, biochemical, small-molecule microarray, residues 1-88, 635 nm (AID 1129). The following applies: small-molecule microarray binding, fluorescence 635 nm; higher = more signal.
Assay [3] addresses Focal adhesion kinase 1 (Homo sapiens) (UniProt Q05397). In words: PTK2 protein binding on printed compound slides – biochemical, small-molecule microarray, 635/667 nm fluorescence, BSA, DTT, primary screen (AID 1130).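 Further: composite of spot emission at 667 nm and signal to noise over triplicate slides.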 The conditions noted are these: 635 nm fluorescence, higher = more signal.
Assay [4] deals with Fibrinogen (Alexa647-labelled). In words: Alexa647-fibrinogen binding to printed small molecules – biochemical, small-molecule microarray, 635/667 nm fluorescence, artefact control for SMM control-protein annotation, profiling panel (AID 1131).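 Further: z-score merges 667 nm fluorescence with per-spot signal-to-noise over triplicate slides.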 The following applies: fibrinogen-A647 binding fluorescence, higher = more signal.
The target of assay [5] is Follistatin (Homo sapiens) (UniProt P19883). In words: FST protein binding to printed compounds – biochemical, small-molecule microarray, 635/667 nm fluorescence, primary screen (AID 1132). The conditions noted are these: 635 nm fluorescence, higher = more signal.
Assay [6] addresses Fibroblast growth factor 2 (Homo sapiens) (UniProt P09038). In words: basic fibroblast growth factor binding to printed compounds – biochemical, small-molecule microarray, 635/667 nm fluorescence, primary screen (AID 1133). The conditions noted are these: FGF2, fluorescence 635/667, higher = more signal.
Assay [7] in a line: JC-1 mitochondrial potential readout, lung cancer cells – cell-based, A549, JC-1 fluorescence, basal, 24 h, 100 nL, profiling panel (AID 1138).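 Further: A549 lung adenocarcinoma cells under basal conditions with no added stimulus; test concentration not given here.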 The following applies: higher = more signal.
In a further assay the test system is Lefty1. In words: Lefty1 protein binding to printed compounds – biochemical, small-molecule microarray, 635/667 nm fluorescence, primary screen (AID 1139). The following applies: fluorescence 635/667, higher = more signal.
Assay [8] has as its system wheat germ agglutinin (Triticum aestivum), Alexa647-labelled. In words: Alexa647-WGA lectin binding to printed small molecules – biochemical, small-molecule microarray, 635/667 nm fluorescence, artefact control for SMM control-protein annotation, profiling panel (AID 1140).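 Further: score merges 667 nm feature emission with signal to noise over triplicate slides.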 The following applies: WGA-A647 binding, 635 nm fluorescence, higher = more signal.
Assay [9] addresses Luciferin 4-monooxygenase (Photinus pyralis) (UniProt P08659). The assay can be described thus: inhibition of purified Photinus pyralis luciferase – biochemical, luminescence, purified enzyme, 2006 set, primary screen (AID 1141).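 Further: cell-free assay with purified firefly luciferase at 100 ng per well in PBS; test concentration not given here.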 The following applies: purified firefly luciferase, SteadyGlo luminescence, 30 min; higher = more signal, called active from +8 up or from −8 down.
Assay [10] has as its system Wnt5a (protein binding on small-molecule microarray). In words: small molecules binding Wnt5a protein – biophysical, small-molecule microarray, 635/667 nm fluorescence, primary screen (AID 1142).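 Further: fluorescence read at 667 nm with signal to noise per printed feature.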 The conditions noted are these: 635 nm fluorescence, higher = more signal.
Assay [11] in a line: ATP-based viability of Huh7 replicon cells – cell-based, CellTiter-Glo luminescence, basal, 48 h, cytotoxicity control for HCV replication inhibitor project, primary screen (AID 1143).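 Further: Huh7 hepatoma cells carrying a hepatitis C replication reporter with no stimulus; test concentration not given here.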 The conditions noted are these: higher = more signal, called active from +8 up or from −8 down. For orientation: A replicon is a self-replicating genome or part of one, used to study replication in cells.

Assay [12] is described as follows: Pseudomonas biofilm growth suppression – PAO1 strain, BacTiter-Glo luminescence, LB-PBS, primary screen (AID 1144). The following applies: P. aeruginosa PAO1 biofilm, 12 h, higher = more signal.
The nature of assay [13]: basal CRE-LacZ reporter activity in PC12 – cell-based, unstimulated, primary screen (AID 1145). The conditions noted are these: no forskolin, luminescence, 4.5 h, higher = more signal, called active from +8 up or from −8 down.
The nature of assay [14]: forskolin-driven CRE-LacZ activity in PC12 – cell-based, CRE-LacZ reporter, forskolin-stimulated, primary screen (AID 1146).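 Further: PC12 cells with 6xCRE LacZ reporter stimulated by forskolin 10 µM; beta-galactosidase reporter signal reflecting CREB driven transcription.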 The following applies: luminescence, 4.5 h, higher = more signal, called active from +8 up or from −8 down.
Assay [15] deals with Streptavidin (Streptomyces avidinii) (UniProt P22629). In words: compounds binding control protein streptavidin – biophysical, small-molecule microarray, 635/667 nm fluorescence, artefact control for SMM compound annotation, primary screen (AID 1147).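 Further: signal reflects streptavidin binding to arrayed compounds as a control protein.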 The following applies: higher = more signal.
A short description of assay [16]: probe aInhba binding on compound microarray – biochemical, small-molecule microarray, 635/667 nm fluorescence, primary screen (AID 1148).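 Further: score merges 667nm spot fluorescence with signal-to-noise for antibody binding to printed compounds.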 The following applies: higher = more signal.
The target of assay [17] is Torsin-1A (Homo sapiens) (UniProt O14656). The assay can be described thus: TOR1A wild-type binding on microarray – cell lysate, small-molecule microarray, lysate, 635/667 nm, primary screen (AID 1149). The conditions noted are these: COS7 hTOR1A-WT lysate, 635 nm fluorescence, higher = more signal.
For assay [18] the target is unchanged. In words: torsin A mutant lysate binding on microarrays – cell lysate, small-molecule microarray, COS7 lysate, 635/667 nm fluorescence, primary screen (AID 1150).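 Further: score pools 667 nm emission and signal to noise measuring lysate protein binding.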 The following applies: COS7 hTOR1A mutant lysate, 635 nm fluorescence, higher = more signal.
For assay [19], the system named is Sonic hedgehog protein (Shh). The assay can be described thus: Sonic hedgehog microarray binding compounds – biochemical, small-molecule microarray, 635/667 nm fluorescence, primary screen (AID 1151).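 Further: Shh protein binding to compounds spotted on small-molecule microarray slides; score combines spot fluorescence intensity with signal-to-noise across triplicate slides.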 The following applies: 635 nm fluorescence, higher = more signal.

Active and inactive are the calls of the source. Unless noted, how the calls were made is not given here.

Sequence of Fibroblast growth factor 2 (Homo sapiens) (P09038 whole entry, looked up): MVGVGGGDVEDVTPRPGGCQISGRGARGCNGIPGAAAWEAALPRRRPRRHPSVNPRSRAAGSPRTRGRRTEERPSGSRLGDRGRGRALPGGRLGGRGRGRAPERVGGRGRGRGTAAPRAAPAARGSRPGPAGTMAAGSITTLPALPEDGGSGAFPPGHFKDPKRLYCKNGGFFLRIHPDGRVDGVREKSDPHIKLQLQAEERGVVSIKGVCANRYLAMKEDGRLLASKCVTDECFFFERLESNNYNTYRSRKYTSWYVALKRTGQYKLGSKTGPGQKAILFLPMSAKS
Sequence of Focal adhesion kinase 1 (Homo sapiens) (Q05397 whole entry, looked up): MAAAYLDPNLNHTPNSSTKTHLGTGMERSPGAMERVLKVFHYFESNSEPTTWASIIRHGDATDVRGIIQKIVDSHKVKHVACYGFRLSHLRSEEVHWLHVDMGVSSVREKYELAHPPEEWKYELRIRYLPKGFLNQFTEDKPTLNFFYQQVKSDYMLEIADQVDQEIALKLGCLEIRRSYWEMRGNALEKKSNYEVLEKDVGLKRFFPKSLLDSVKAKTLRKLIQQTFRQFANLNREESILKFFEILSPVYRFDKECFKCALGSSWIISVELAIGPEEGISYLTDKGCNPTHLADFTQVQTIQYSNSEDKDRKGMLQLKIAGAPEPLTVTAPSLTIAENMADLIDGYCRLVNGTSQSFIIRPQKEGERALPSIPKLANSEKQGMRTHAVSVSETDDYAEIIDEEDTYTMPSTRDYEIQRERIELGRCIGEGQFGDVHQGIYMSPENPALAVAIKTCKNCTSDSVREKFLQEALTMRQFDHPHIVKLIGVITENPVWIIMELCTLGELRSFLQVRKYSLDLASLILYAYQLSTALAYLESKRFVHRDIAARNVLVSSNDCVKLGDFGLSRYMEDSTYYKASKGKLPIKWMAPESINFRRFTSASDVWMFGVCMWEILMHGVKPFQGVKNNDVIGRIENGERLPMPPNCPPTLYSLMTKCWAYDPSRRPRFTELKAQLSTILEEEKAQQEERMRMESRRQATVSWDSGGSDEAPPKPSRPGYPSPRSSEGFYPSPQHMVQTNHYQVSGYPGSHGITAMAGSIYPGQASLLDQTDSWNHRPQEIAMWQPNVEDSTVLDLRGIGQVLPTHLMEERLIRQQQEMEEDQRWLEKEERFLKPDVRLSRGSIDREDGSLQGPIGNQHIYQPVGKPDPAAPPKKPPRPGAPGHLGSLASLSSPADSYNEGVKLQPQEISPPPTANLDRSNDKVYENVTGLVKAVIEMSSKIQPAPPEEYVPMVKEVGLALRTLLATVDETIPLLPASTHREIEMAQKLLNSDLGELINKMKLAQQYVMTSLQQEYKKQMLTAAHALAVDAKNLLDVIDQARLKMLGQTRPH
Sequence of Torsin-1A (Homo sapiens) (O14656 whole entry, looked up): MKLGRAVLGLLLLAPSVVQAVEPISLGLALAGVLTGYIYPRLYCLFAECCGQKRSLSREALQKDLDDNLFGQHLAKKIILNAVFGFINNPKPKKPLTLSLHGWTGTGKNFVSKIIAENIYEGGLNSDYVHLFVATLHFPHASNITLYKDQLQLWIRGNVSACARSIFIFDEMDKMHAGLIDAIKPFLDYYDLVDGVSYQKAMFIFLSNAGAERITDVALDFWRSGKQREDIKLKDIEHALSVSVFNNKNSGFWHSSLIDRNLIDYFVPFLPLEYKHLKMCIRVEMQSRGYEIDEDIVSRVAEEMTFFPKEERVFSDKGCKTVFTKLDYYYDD
Sequence of Follistatin (Homo sapiens) (P19883 whole entry, looked up): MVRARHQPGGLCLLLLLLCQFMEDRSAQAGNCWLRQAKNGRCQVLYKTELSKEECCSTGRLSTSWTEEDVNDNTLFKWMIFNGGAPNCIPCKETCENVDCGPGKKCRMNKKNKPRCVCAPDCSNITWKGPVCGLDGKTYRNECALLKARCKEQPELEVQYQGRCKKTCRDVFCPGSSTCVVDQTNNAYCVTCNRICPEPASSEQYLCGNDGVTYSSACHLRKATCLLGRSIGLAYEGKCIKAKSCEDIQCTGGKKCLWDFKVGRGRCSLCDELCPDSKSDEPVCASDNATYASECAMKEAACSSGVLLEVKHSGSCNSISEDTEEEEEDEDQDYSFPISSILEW
Sequence of Streptavidin (Streptomyces avidinii) (P22629 whole entry, looked up): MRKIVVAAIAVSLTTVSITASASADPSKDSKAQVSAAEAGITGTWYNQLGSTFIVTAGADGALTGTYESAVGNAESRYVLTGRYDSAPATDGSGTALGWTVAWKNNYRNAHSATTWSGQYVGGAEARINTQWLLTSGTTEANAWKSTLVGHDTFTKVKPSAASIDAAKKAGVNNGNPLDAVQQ
Sequence of Luciferin 4-monooxygenase (Photinus pyralis) (P08659 whole entry, looked up): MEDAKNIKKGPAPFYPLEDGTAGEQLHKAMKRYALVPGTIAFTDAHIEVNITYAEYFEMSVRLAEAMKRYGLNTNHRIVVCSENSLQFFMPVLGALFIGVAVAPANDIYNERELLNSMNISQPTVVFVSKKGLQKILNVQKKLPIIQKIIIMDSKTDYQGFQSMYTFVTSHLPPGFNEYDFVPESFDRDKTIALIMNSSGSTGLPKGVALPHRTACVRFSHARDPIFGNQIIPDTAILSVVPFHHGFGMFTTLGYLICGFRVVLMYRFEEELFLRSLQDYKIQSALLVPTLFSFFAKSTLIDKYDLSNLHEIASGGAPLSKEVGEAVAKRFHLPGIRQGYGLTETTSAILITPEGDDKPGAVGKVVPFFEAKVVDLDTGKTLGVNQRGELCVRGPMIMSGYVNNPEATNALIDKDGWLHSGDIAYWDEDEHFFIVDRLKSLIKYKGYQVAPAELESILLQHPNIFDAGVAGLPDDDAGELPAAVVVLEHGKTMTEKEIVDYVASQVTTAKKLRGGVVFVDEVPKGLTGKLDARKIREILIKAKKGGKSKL

In the case of `C=CCC(OC(C)=O)[C@@H]1[C@@H](N(Cc2cc3ccccc3o2)C(=O)c2ccc(C)cc2)c2cc(OCCCO)ccc2N1C(=O)Cc1ccc2ccccc2c1` (stereo not given in full), the composite z-score in assay [1] is -0.631; in assay [2], -0.627; in [3], 0.105; in assay [4], -0.638; in assay [5], 0.119; in [6] it was -0.421. For the same molecule, the composite z-score in the assay with Lefty1 was -0.281; in assay [8] it was -0.152; in [10] it was -0.109; in assay [15], -0.172; in [16], -0.0523; with Torsin-1A (Homo sapiens) [17] it was -0.0509. Further, the composite z-score was -0.0619 with Torsin-1A (Homo sapiens) [18] and 0.0781 in assay [19]. Also, the z-score was 1.91 in assay [7]; -1.72 (inactive) in [9]; 0.218 (inactive) in assay [11]; -0.956 (inactive) in [12]; 2.37 (inactive) in assay [13]; -0.072 (inactive) in [14].

For the molecule `C=C[C@H](COC(C)=O)NS(=O)(=O)c1ccc(Br)cc1`, the composite z-score in assay [1] was 0.207; in assay [2], -0.575; in [3] it was -0.0533; in [4], 0.382; in assay [5], 1.27; in [6], -0.0651. Moreover, the composite z-score was 0.17 in the assay on Lefty1; 0.146 in assay [8]; -0.0966 in [10]; 1.16 in assay [15]; -0.0762 in assay [16]; 0.119 with Torsin-1A (Homo sapiens) [17]. Also, the composite z-score in the assay with Torsin-1A (Homo sapiens) [18] is -0.214; in [19] it was 0.382. Further, the z-score in [7] is 0.695; in [9] it was -0.503 (inactive); in assay [11], 0.0651 (inactive); in [12], -0.0168 (inactive); in assay [13], 0.26 (inactive); in assay [14] it was 0.678 (inactive).

With `CC(C)(C)OC(=O)CC[C@]1(C(=O)NCCN2CCOCC2)N=C(c2ccc(OCCCO)cc2)O[C@H]1c1ccccc1N=[N+]=[N-]`, the composite z-score is 2.11 in [1]; 1.15 in [2]; 0.782 in assay [3]; 1.04 in assay [4]; 0.283 in assay [5]; -0.104 in assay [6]. In addition, the composite z-score is -0.595 in the assay with Lefty1; 1.33 in assay [8]; 0.191 in [10]; 0.615 in assay [15]; 0.367 in assay [16]; 0.0272 in the assay with Torsin-1A (Homo sapiens) [17]. The values for the composite z-score (with Torsin-1A (Homo sapiens) [18]; in [19]) were 1.28 and -0.299, respectively. In addition, the z-score in assay [7] is 0.669; in assay [9] it was -10.8 (active); in assay [11], -0.616 (inactive); in assay [12], 0.145 (inactive); in assay [13], 0.872 (inactive); in assay [14], -0.55 (inactive).

In the case of `CCCCN1CC=CC23O[C@@H]4/C=C\CCC(C)OC(=O)C4[C@H]2C(=O)N(CCCCCCO)[C@@H]3C1=O` (stereo not given in full), the composite z-score in assay [1] was 0.539; in [2] it was 0.0554; in assay [3] it was -0.266; in [4], -1.22; in [5], -0.454; in [6], -0.668. In addition, the composite z-score in the assay with Lefty1 was -0.74; in [8] it was -0.465; in assay [10], 0.0569; in [15], -0.519; in [16], -0.239; in the assay with Torsin-1A (Homo sapiens) [17] it was 1.08. Also, the results for the composite z-score (in the assay with Torsin-1A (Homo sapiens) [18]; in [19]) were 2.16 and -0.57, respectively. Also, the z-score in [7] is 0.376; in assay [9], -0.393 (inactive); in assay [11] it was 0.745 (inactive); in assay [12] it was -0.72 (inactive); in [13], 0.61 (inactive); in assay [14], -0.0292 (inactive).

As to `COCCOC(=O)N1C(=O)[C@@]2(c3cc(C#CCNC(N)=O)ccc31)[C@H](C(=O)N1CCCCCCC1)[C@H]1C(=O)O[C@H](c3ccccc3)[C@H](c3ccccc3)N1[C@@H]2c1ccc(O)cc1`, the composite z-score is -0.269 in assay [1]; 1 in [2]; 0.478 in assay [3]; 0.391 in assay [4]; 1.4 in assay [5]; 1.24 in [6]. The composite z-score in the assay on Lefty1 was 0.742; in [8], 0.128; in [10] it was 0.233; in assay [15], 0.399; in assay [16], -0.101; with Torsin-1A (Homo sapiens) [17] it was 0.266. Besides, the composite z-score was 0.216 with Torsin-1A (Homo sapiens) [18] and 1.12 in assay [19]. Further, the z-score was -0.606 in assay [7]; -0.352 (inactive) in assay [9]; -0.204 (inactive) in [11]; 0.942 (inactive) in assay [12]; -0.0526 (inactive) in [13]; -0.333 (inactive) in [14].
